# Assay outcomes as filed in PubChem BioAssay.
# YB-1 expression: YB-1 expression inhibition | U2OS, qRT-PCR YB-1 vs CDIP delta delta Cp, 16 h; stronger effect = higher value; zero = DMSO, each unit about twofold | delta delta Cp (YB-1 minus CDIP) (no concentration beside the values) | hit rate 0.37% among 30,000;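 active = delta delta Cp rounded down to an integer at or above 3, about 3 SD of DMSO wells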;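 note: higher means less YB-1 transcript or more CDIP transcript relative to DMSO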
# ROS inducer: inducers of reactive oxygen species in cancer cells | AID 624156 | hit rate 2% among 46,000 | U2OS ROS induction, H2DCF-DA fluorescence | ROS induction (% of piperlongumine), % at 10 µM; in the data active = ROS induction above about 79%, passing the limit was not always enough; inconclusive = no clear call, values can overlap the other calls;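 note: 0% = DMSO vehicle median and 100% = reference compound median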
# The depositor's hits bear a star; ? = inconclusive; · = no result shown. Hits are enriched below; roughly 2.3% of the tested compounds scored in any of these assays.
SMILES,YB-1 expression,ROS inducer
COc1ccc2c(c1OC)CN1CCc3cc4c(cc3C1C2)OCO4 (stereo unspecified),-0.29,-10
C=C1[C@@H](C)[C@H]2[C@H](Cc3ccccc3)NC(=O)[C@]23[C@H](OC(C)=O)C=C[C@](C)(O)C(=O)[C@@H](C)C/C=C/[C@H]3[C@@H]1O,-0.099,23
CC[C@H]1CN2CCc3cc(OC)c(OC)cc3[C@@H]2C[C@@H]1C[C@H]1NCCc2cc(O)c(OC)cc21,1.2,9
C/C1=C/C(=O)O[C@@H]2C[C@@H](CC[C@H](C)/C=C\CC1)O[C@@](O)([C@@H]1CSC(=O)N1)C2,0.042,13
COc1ccc(Cl)cc1NC1=NCC(C)S1 (stereo unspecified),10*,-8
C[C@H]1CN([C@@H](C)CO)C(=O)CCCn2cc(nn2)CO[C@@H]1CN(C)C(=O)Oc1ccc2ccccc2c1,-0.25,134*
O=C(CCNS(=O)(=O)c1ccccc1)Nc1ccc(Br)cc1C(=O)c1ccccc1,·,-3
CC(C)c1cc2c(cc1O)[C@@]1(C)C[C@@H](O)CC(C)(CO)C1CC2 (stereo partly specified),-0.14,-1
C[C@H]1OC(O[C@H]2[C@@H](O)CC(O[C@H]3[C@@H](O)C[C@H](O[C@H]4CC[C@]5(C)C6CC[C@]7(C)[C@@H](C8=CC(=O)OC8)[C@@H](O)C[C@]7(O)[C@@H]6CC[C@@H]5C4)O[C@@H]3C)O[C@@H]2C)C[C@H](O)C1O (stereo partly specified),0.24,3
Cc1cc(Br)c(NC(=O)C2C(C)(C)C2(C)C)c(Br)c1,-0.34,1
O=C1CC=C2C3CC4N(CCC45c4ccccc4N1C25)C/C3=C/CO (stereo unspecified),10*,-1
O=C1NC(=O)C(=C/C=C/c2ccccc2)C(=O)N1,0.17,-7
CCC(C)[C@H]1O[C@]2(C=C[C@@H]1C)C[C@@H]1C[C@@H](C/C=C(\C)[C@@H](OC3C[C@H](OC)C(O[C@H]4C[C@H](OC)[C@@H](O)[C@H](C)O4)[C@H](C)O3)[C@@H](C)/C=C/C=C3\CO[C@@H]4[C@H](O)C(C)=C[C@@H](C(=O)O1)[C@]34O)O2 (stereo partly specified),0.19,36
CCOC(=O)C1(c2ccccc2)CCN(C(=O)c2c(C)oc3ccc(OC)cc23)CC1,·,80*
C[C@H]1CC[C@@H]2[C@@H](C)[C@H]3[C@H](C[C@H]4[C@@H]5CC=C6CC(O[C@@H]7O[C@H](CO)[C@@H](O)[C@H](O[C@@H]8O[C@H](CO)[C@@H](O)[C@H](O)[C@H]8O)[C@@H]7O[C@@H]7O[C@@H](C)[C@H](O)[C@@H](O)[C@H]7O)CC[C@]6(C)[C@H]5CC[C@]34C)N2C1 (stereo partly specified),-0.8,-26
CC(C)c1cc2c(cc1O)[C@@]1(C)C[C@@H](O)CC(C)(C)C1CC2 (stereo partly specified),4.5*,5
C[C@H]1O[C@@H](O[C@H]2[C@@H](O)C[C@H](O[C@H]3[C@@H](O)C[C@H](O[C@H]4CC[C@@]5(C)[C@H](CC[C@@H]6[C@@H]5CC[C@]5(C)[C@@H](C7=CC(=O)OC7)CC[C@]65O)C4)O[C@@H]3C)O[C@@H]2C)C[C@H](O)[C@@H]1O,0.021,114*
CC(=O)NCC1CCCN2CCCCC12 (stereo unspecified),·,-7
